Measurements published in the supplement of paper PMC8975748.
Counter-ions that a name gives are not always drawn.

What follows are molecules tested on Saccharomyces cerevisiae BY4741 SeMeCo community (assay: z-score of subpopulation abundance vs DMSO median, subpopulation auxotrophic for HM; higher = larger share of this subpopulation than in DMSO controls). Conditions: 10 µM; 24 h; SM minimal medium; subpopulation (auxotrophy): HM.
Method: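 Fluorescent four-plasmid SeMeCo (self-establishing metabolically cooperating S. cerevisiae BY4741 community; plasmids pH-mRuby2, pL-mWasabi, pU-eCFP, pM-TagRFP657) was grown 24 h in minimal SM medium with each Selleck FDA-approved drug at 10 µM in 384-well plates. Cells were fixed and imaged by high-content confocal microscopy. For each auxotrophic subpopulation (and the prototroph), a z-score gives the deviation from the DMSO vehicle-control population median.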

In order of rising “z-score of subpopulation abundance” value:
1. CCN(C)C(=O)Oc1cccc([C@H](C)N(C)C)c1 [Rivastigmine Tartrate]  -1.12
2. COc1ccc(C=O)cc1 [p-Anisaldehyde]  -0.95
3. CN1[C@@H]2C[C@@H](OC(=O)[C@H](CO)c3ccccc3)C[C@H]1[C@@H]1O[C@@H]12 [Scopolamine HBr]  -0.93
4. CN1[C@@H]2CC[C@H]1C[C@@H](OC(=O)C(CO)c1ccccc1)C2 (some centres undefined) [Atropine sulfate monohydrate]  -0.85
5. CN1[C@@H]2CC[C@H]1C[C@@H](OC(=O)[C@H](CO)c1ccccc1)C2 [Hyoscyamine]  -0.73
6. CN(C)[C@@H]1C(=O)C(C(N)=O)=C(O)[C@@]2(O)C(=O)C3=C(O)c4c(O)ccc(Cl)c4[C@@](C)(O)[C@H]3C[C@@H]12 [Chlortetracycline HCl]  -0.67
7. COc1ccc(C(CN(C)C)C2(O)CCCCC2)cc1 (centres undefined) [Venlafaxine HCl]  -0.61
8. CCC1=C[C@H]2CN3CCc4c([nH]c5ccccc45)[C@](C(=O)OC)(C2)[C@H]13 [Catharanthine]  -0.61
9. CCN(CC)CCOC(=O)C(O)(c1ccccc1)c1ccccc1 [Benactyzine hydrochloride]  -0.6
10. CN(C)C(=O)Oc1cccc([N+](C)(C)C)c1 [Neostigmine Bromide]  -0.54
11. CC(C)(O)C(Cl)(Cl)Cl [Chlorobutanol]  -0.53
12. CN1c2ccccc2C(NCCCCCCC(=O)O)c2ccc(Cl)cc2S1(=O)=O (centres undefined) [Tianeptine sodium]  -0.51
13. C=C[C@H]1CN2CC[C@H]1C[C@H]2[C@H](O)c1ccnc2ccccc12 [Cinchonidine]  -0.43
14. C[N+](C)(C)CCCCCCCCCC[N+](C)(C)C [Decamethonium Bromide]  -0.42
15. CCCN1C[C@H](CSC)C[C@@H]2c3cccc4[nH]cc(c34)C[C@H]21 [Pergolide Mesylate]  -0.36
16. Cc1cc(O)ccc1Cl [Chlorocresol]  -0.29
17. C[C@H]1O[C@H](O[C@H]2[C@H](O)[C@@H](O)[C@@H](O)[C@H](O)[C@@H]2O)[C@@H](N)C[C@@H]1NC(=N)C(=O)O [Kasugamycin hydrochloride]  -0.08
18. CC[N+](C)(CC)CCOC(=O)C(O)(c1ccccc1)c1ccccc1 [Methylbenactyzine Bromide]  0.02
19. O=c1cccc2n1C[C@@H]1CNC[C@H]2C1 [Cytisine]  0.02
20. CN(C)C(=O)Oc1ccc[n+](C)c1 [Pyridostigmine Bromide]  0.07
21. COC(=O)C1=CCCN(C)C1 [Arecoline HBr]  0.08
22. CC(C)N(CCC(C(N)=O)(c1ccccc1)c1ccccn1)C(C)C (centres undefined) [Disopyramide]  0.08
23. CC1(C)SC2C(N)C(=O)N2C1C(=O)O (centres undefined) [6-Aminopenicillanic acid]  0.18
24. CC[C@@]1(O)C(=O)OCc2c1cc1n(c2=O)Cc2cc3ccccc3nc2-1 [Camptothecin]  0.23
25. COc1cc2c(cc1OC)C1CC(=O)C(CC(C)C)CN1CC2 (centres undefined) [Tetrabenazine (Xenazine)]  0.63
26. CN(C)[C@@H]1C(=O)C(C(N)=O)=C(O)[C@@]2(O)C(=O)C3=C(O)c4c(O)cccc4[C@@](C)(O)[C@H]3[C@H](O)[C@@H]12 [Oxytetracycline (Terramycin)]  0.64
27. CN(C)[C@@H]1C(=O)C(C(N)=O)=C(O)[C@@]2(O)C(=O)C3=C(O)c4c(O)cccc4[C@@](C)(O)[C@H]3C[C@@H]12 [Tetracycline HCl]  0.72
28. CCOC(=O)Nc1ccc(NCc2ccc(F)cc2)cc1N [Retigabine 2HCl]  0.88
29. CN1C(=O)COc2c(C(=O)NC3CN4CCC3CC4)cc(Cl)cc21 (centres undefined) [Azasetron HCl]  0.88
30. C=C(C)[C@H]1Cc2c(ccc3c2O[C@@H]2COc4cc(OC)c(OC)cc4[C@@H]2C3=O)O1 [Rotenone (Barbasco)]  0.89
31. C=CN1CCCC1=O.II [Povidone iodine]  1.1
32. NC(=O)CN1CCCC1=O [Piracetam]  1.21
33. CC(C)=CCOc1c2occc2cc2ccc(=O)oc12 [Imperatorin]  1.29
34. COc1ccc2c3c([nH]c2c1)C(C)=NCC3 [Harmaline]  3.18
